High-throughput results deposited in PubChem by Broad Institute.
ID4 binder: ID4 (human) binding. P47928. small molecule microarray, Flag-ID4 binding, fluorescence F/B. calls only. hit rate 1.2% among 31,000. AID 624137; call rule not given here;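 note: a binder raises fluorescence above local background on the spot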
Target sequence (P47928 whole entry, looked up): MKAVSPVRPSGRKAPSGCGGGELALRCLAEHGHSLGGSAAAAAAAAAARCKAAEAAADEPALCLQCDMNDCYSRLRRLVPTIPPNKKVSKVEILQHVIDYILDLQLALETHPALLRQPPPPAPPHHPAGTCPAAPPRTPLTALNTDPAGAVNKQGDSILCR
mut p53 react: restores mutant p53 pathway signaling in SW480 cells; SW480 PUMA-promoter luciferase, p53 mutant reactivation; activation, % at 9.98 µM; hit rate 1.5% among 28,000; AID 624151; in the data active = activation above about 52%
* = called active by the depositor; i = inactive; · = not tested or not shown; + = active, no number. Compounds with a hit are over-represented: about 2.3% of the library has one in this group of screens.

SMILES	ID4 binder	mut p53 react
CC(C)Cc1ccc(/C=C/C(=O)N2CCOCC2)cc1	i	80.6*
Cc1[nH]c2ccccc2c1C(=O)CCC(=O)O	+	-4.4
O=C1Oc2cc(O)cc(O)c2[C@@H](c2ccc(O)cc2)[C@H]1[C@H]1C(=O)Oc2cc(O)cc(O)c2[C@H]1c1ccc(O)cc1	·	-1.2
COC(=O)c1ccccc1NC(=O)c1cccc(NC(=O)COc2ccccc2)c1C	i	-3.4
COc1ccc(Cl)cc1NC(=O)CN(c1cc([N+](=O)[O-])ccc1C)S(C)(=O)=O	i	2.0
O=C(C1CCCO1)N1CCN(C/C=C/c2ccccc2)CC1 (stereo unspecified)	i	-6.4
CCOc1ccc(NC(=O)CSc2nnc(-c3ccc(Cl)cc3)n2C)cc1	i	2.5
O=C(CN1C(=O)c2ccccc2S1(=O)=O)Nc1cccc(O)c1	i	-4.4
COc1cc([N+](=O)[O-])ccc1NC(=O)CN(C)S(=O)(=O)c1ccc2ccccc2c1	i	-8.1
Cc1cc(C)c2oc(-c3ccc(NC(=O)COc4ccc([N+](=O)[O-])cc4)cc3)nc2c1	i	12.6
O=C(CSc1nc2ccccc2c(=O)n1-c1ccc(Br)cc1)Nc1cccc(F)c1	i	7.5
CC(Oc1ccc(Cl)cc1Cl)/C(N)=N/O (stereo unspecified)	i	12.2
C[C@@H]1CN([C@@H](C)CO)C(=O)c2cc(NS(C)(=O)=O)ccc2O[C@@H](C)CCCCO[C@H]1CN(C)S(=O)(=O)c1cccs1	+	0.2
CCC1=C/C(=C\N(C)c2ccccc2)C(=O)S1	i	75.4*
Cc1cc(C)c(S(=O)(=O)N(C)CC(=O)Nc2ccc(Cl)cc2Cl)c(C)c1	i	-3.0
C[C@@H]1CCCCO[C@H](CN(C)C(=O)c2ccncc2)[C@@H](C)CN([C@H](C)CO)C(=O)c2cc(NS(=O)(=O)c3ccccc3)ccc2O1	i	2.2
Cc1cccc(C#Cc2ccccc2)n1	i	84.6*
O=C(CCN1C(=O)c2ccccc2C1=O)Nc1ccc(-c2nc3ccccc3o2)cc1	i	33.8
CCn1c(SCC(=O)c2ccc(OC)cc2)nnc1-c1ccccc1Cl	i	-1.6
COc1cccc(C(=O)NC(c2ccc(C)cc2)c2cc(Cl)c3cccnc3c2O)c1 (stereo unspecified)	i	-67.0
O=C(CCN1C(=O)c2ccccc2S1(=O)=O)NCc1ccco1	+	21.3
CCC(Sc1nnc2sc3ccccc3n12)C(=O)O (stereo unspecified)	i	4.3
CC(C)Oc1cccc(-c2cc(C(=O)NCc3ccco3)c3ccccc3n2)c1	i	1.7
O=C(Oc1c(CN2CCOCC2)cc(Cl)c2cccnc12)c1ccc([N+](=O)[O-])cc1	i	-40.1
COC(=O)c1c(NC(=S)NCc2cc(C)n(C)n2)sc2c1CCCCCC2	i	9.0
SMILES	ID4 binder	mut p53 react
CCc1cccc(C)c1NC(=O)CSc1nc2sc3c(c2c(=O)n1C)CCC(C)C3 (stereo unspecified)	i	-29.3
O=C1C2(CO)C=C(Br)[C@H](C[C@@H]2c2ccccc2)[C@@]12CO2	i	·
OC(COc1ccccc1Cl)Cn1nnc2ccccc21 (stereo unspecified)	i	65.8*
Cc1[nH]c2ccccc2c1C(=O)CSc1nnc2ccccn12	i	94.9*
COCCOC(=O)N1C(=O)[C@@]2(c3cc(C#Cc4ccc(OC)cc4)ccc31)[C@H](C(=O)N1CCc3cc(OC)c(OC)cc3C1)[C@H]1C(=O)O[C@H](c3ccccc3)[C@H](c3ccccc3)N1[C@@H]2c1ccccc1OCCO	+	·
O=C(c1ccccc1)c1ccc(N2CCOCC2)cc1O	i	·
O=C1O[C@@H](c2ccccc2)[C@@H](c2ccccc2)N2[C@@H](c3ccc(OCCO)cc3)[C@]3(C(=O)Nc4ccccc43)[C@@H](C(=O)N3CCCCCCC3)[C@H]12	+	·
O=S(=O)(NC1CCN(Cc2ccc(OCCO)cc2)CC1)c1cccc2cccnc12	i	·
CNC[C@H]1Oc2ccc(NC(=O)Cc3ccccc3)cc2CC(=O)N([C@H](C)CO)C[C@@H]1C	+	-5.5
O=C1O[C@H](c2ccccc2)[C@H](c2ccccc2)N2[C@H]1[C@@H](C(=O)N1CCCCCCC1)[C@]1(C(=O)Nc3ccccc31)[C@H]2c1ccc(OCCO)cc1	i	·
CC(O)c1cc(-c2ccc(Cl)cc2Cl)no1 (stereo unspecified)	i	112.9*
Cc1ccc2oc(-c3cccc(NC(=O)COc4ccc(Cl)cc4)c3C)nc2c1	i	65.8*
COc1ccc(NC(=O)NCc2ccccn2)cc1OC	i	-4.3
O=C(OCc1cccc(C(=O)c2ccccc2)c1)c1ccc(-c2nnc(-c3ccccc3)o2)cc1	i	71.3*
COc1cc(OC)nc(NC(=O)CSc2nc3ccccc3o2)n1	i	-16.5
O=C(CSc1nc2ccccc2o1)Nc1ccc(N2CCOCC2)c(Cl)c1	i	96.1*
Cc1cccc(OCCCn2c(CO)nc3ccccc32)c1	i	24.9
